Source: PubChem
GAA inhib = alpha-glucosidase (human) inhibition; Potency, µM (doses to about 76.9 µM), for inactives: at the highest dose activity change, negative = inhibition, hits mostly inhibitors; P10253; purified human GAA, 4-MU-alpha-glucoside fluorescence; 200,000 tested, 0.005% active; AID 1466;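 also: potency is read from the fitted curve at half-maximal effect; plate controls were uninhibited enzyme wells for no effect and no-enzyme background for full effect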
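Fluorogenic assay: 4 nM human alpha-glucosidase with 400 uM 4-methylumbelliferyl-alpha-D-pyranoside in 50 mM citrate/phosphate, 0.005% Tween-20, pH 5.0, 20 min at room temperature. Compounds tested up to 77 uM; AC50 from Hill fits.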
GLA spleen mod = inhibits or activates alpha-galactosidase in human spleen homogenate | P06280 | human spleen homogenate, 4MU-alpha-Gal fluorescence, 40 min | Potency, µM (series often up to 80 µM), inactives show top-dose activity change, negative = inhibition, actives largely listed as inhibitors | 240,000 tested, 0.008% active | AID 2107;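 also: potency is read from the fitted curve at half-maximal effect; 0% = enzyme with vehicle and -100% = no enzyme basal signal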
Target sequence (P06280 32-429 limits assumed): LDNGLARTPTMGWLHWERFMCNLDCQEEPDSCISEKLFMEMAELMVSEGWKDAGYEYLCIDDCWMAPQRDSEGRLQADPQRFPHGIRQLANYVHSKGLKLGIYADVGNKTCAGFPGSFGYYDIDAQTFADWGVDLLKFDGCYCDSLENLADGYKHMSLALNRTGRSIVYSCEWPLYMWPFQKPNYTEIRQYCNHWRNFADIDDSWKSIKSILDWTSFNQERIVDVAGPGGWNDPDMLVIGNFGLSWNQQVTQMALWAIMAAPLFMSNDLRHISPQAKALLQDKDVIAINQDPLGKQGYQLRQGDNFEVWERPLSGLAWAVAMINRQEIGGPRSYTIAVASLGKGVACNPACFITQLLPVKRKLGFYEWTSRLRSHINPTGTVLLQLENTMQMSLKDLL
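Human spleen homogenate (1 ug) was the enzyme source, with 4-methylumbelliferyl-alpha-D-galactopyranoside (1 mM final) in pH 5.0 citrate buffer with 0.01% Tween-20. Compounds were titrated; after 40 min at 37C, NaOH/glycine stop, 4-MU fluorescence read; AC50 from Hill fits.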
N370S GC mod = inhibits or activates N370S mutant glucocerebrosidase; P04062; N370S GC spleen homogenate, 4MU-glucoside fluorescence; Potency, µM (highest dose often 59.4 µM), for inactives: at the highest dose activity change, negative = inhibition, hits mostly inhibitors; 330,000 tested, 0.092% active;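 also: potency is read from the fitted curve at half-maximal effect; 0% = full enzyme activity and -100% = no enzyme basal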
GLA inh pH 4.5 = blocks human alpha-galactosidase A at pH 4.5. P06280. purified enzyme, 4-MU-alpha-Gal fluorescence, pH 4.5. activity change, negative = inhibition, % at 105 µM. 230,000 tested, under 10 active. AID 1467;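 also: 0% = full activity with enzyme and -100% = basal without enzyme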
Target sequence (P06280 whole entry, looked up): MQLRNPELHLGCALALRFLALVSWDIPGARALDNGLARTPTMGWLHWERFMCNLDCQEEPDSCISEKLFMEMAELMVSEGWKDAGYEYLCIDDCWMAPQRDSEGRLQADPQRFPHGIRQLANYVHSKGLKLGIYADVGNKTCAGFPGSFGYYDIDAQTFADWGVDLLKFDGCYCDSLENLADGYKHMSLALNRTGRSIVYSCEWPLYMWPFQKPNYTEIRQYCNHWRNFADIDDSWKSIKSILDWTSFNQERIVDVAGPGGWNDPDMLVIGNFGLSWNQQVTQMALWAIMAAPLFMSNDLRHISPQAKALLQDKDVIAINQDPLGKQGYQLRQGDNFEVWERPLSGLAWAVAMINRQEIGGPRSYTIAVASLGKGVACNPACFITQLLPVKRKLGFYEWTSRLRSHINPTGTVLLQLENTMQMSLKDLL
GAA spleen mod = inhibits or activates alpha-glucosidase in human spleen homogenate | P10253 | human spleen homogenate, 4-MU-alpha-glucoside fluorescence | Potency, µM (series often up to 79.9 µM), for the others: at the highest dose activity change, negative = inhibition, usual class: inhibitors | 240,000 tested, 0.006% active | AID 2112;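 also: potency is read from the fitted curve at half-maximal effect; 0% = enzyme with vehicle and -100% = no enzyme basal signal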
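Enzyme source: human spleen homogenate, 1 ug/well. Buffer 50 mM citric acid/K phosphate pH 5.0, 0.01% Tween-20. 4-MU-alpha-glucoside 1 mM; 37 C x 40 min; NaOH/glycine stop; fluorescence.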
GAA glycogen mod = inhibitors or activators of human alpha-glucosidase glycogen cleavage. P10253. recombinant GAA, glycogen substrate, Amplex Red glucose oxidase fluorescence. Potency, µM (highest dose often 76.4 µM), without a hit: top-dose activity change, negative = inhibition, most hits filed as inhibitors. 300,000 tested, 0.38% active. AID 2100;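 also: potency is read from the fitted curve at half-maximal effect; 0% = full enzyme reaction and -100% = no-enzyme basal signal; the screen sought inhibitors and activators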
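Recombinant human alpha-glucosidase (4 nM final) hydrolysed bovine liver glycogen (30 ug) for 40 min at 37 C in pH 5.0 citrate/phosphate with 0.01% Tween-20. Released glucose detected by glucose oxidase/Amplex Red, Ex 573/Em 610 nm. Compounds up to 77 uM; AC50 from Hill fits.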
Numbers without * were called inactive; u = inconclusive; x = not tested or not shown; [ ] = remark or other dose. An excerpt weighted towards active compounds, which were near 0.43% of everything screened. Calls follow the shape of the dose curve; as a rule, active = well fitted curve in the direction sought with a large enough effect; inconclusive = small, poorly fitted or top-dose-only effect, or another doubt; inactive = no such curve, though single readings can be large; an effect the other way counts as inactive or inconclusive.

SMILES	GAA inhib	GLA spleen mod	N370S GC mod	GLA inh pH 4.5	GAA spleen mod	GAA glycogen mod
Cc1ccc(SCc2cc(=O)c3c(=O)n(-c4ccccc4)[nH]c3[nH]2)cc1	-14.2%	-3.7%	-4.9%	-14.7	-1.7%	10µM*
Cc1cc(=O)oc2cc(NC(=O)CC(N)C(=O)O)ccc12 (centres undefined)	x	3.9%	12.0%	x	-8.2%	x
Cc1ccc(Cl)cc1NC(=O)N1CCC2(CC1)Oc1ccccc1C(=O)N2Cc1ccccc1F	x	x	x	x	x	-7.1%[76.3 µM]
Cc1nnsc1C(=O)NNS(=O)(=O)c1ccccc1	0.7%	6.3%	-8.7%	13.0	-0.2%	28µM*
CC1(C)CC(=O)C2=C(C1)NC1=C(C(=O)c3ccccc31)C2c1ccccc1 (centres undefined)	-3.6%	-2.4%	u	3.1	-4.6%	-20.9%
CCN1CCN(CC(=O)N2CCCC(C(=O)c3ccc(Oc4ccccc4)cc3)C2)CC1 (centres undefined)	6.5%	-4.0%	u	1.7	-19.2%	7.94µM*
Cc1ccc(O)c(NC(=O)c2ccco2)c1	-1.7%	10.8%	1.3%	-9.1	-1.2%	u
Cc1ccc(-c2nc(C#N)c(NCC3CCCO3)o2)cc1 (centres undefined)	14.2%	10.2%	-1.5%	5.5	4.8%	u
CCOc1cc(CNc2ccccc2SC)ccc1O	-7.2%	6.2%	-4.7%	-4.5	5.9%	28µM*
COc1ccc2c(Cl)c(C(=O)NN)sc2c1	-0.9%	0.2%	7.1%	2.0	-6.7%	15.7µM*
Cc1cc(=O)[nH]c2ccc(S(=O)(=O)Nc3ccc(O)cc3)cc12	x	x	u	x	x	7.08µM*
COc1ccc(C2C3C=CCCC3(C)C(=O)N2Cc2ccccc2)cc1Cl (centres undefined)	x	2.8%	9.1%	x	1.4%	x
Cc1cc(O)c(C(C)C)cc1N=C1CSC(=O)N1	5.1%	5.0%	1.6%	-5.6	7.7%	17.6µM*
[O-]/[N+](=C\c1ccccc1)[C@@H]1CCCC[C@@H]1/[N+]([O-])=C/c1ccccc1	6.7%	6.0%	-0.8%	-9.1	2.5%	39.8µM*
Cc1sc2nc(CN3CCN(c4ccc(O)cc4)CC3)[nH]c(=O)c2c1C	x	-3.6%	-0.4%	10.6	3.2%	15.8µM*
O=C(Nc1ccccn1)C(=O)Nc1ccccn1	2.1%	8.3%	1.3%	-5.2	4.1%	6.9%
NNc1nc(Nc2ccc([N+](=O)[O-])cc2)nc(N2CCCCCC2)n1	x	x	-22.7%	x	x	u
C[C@H]1Cc2c(COc3ccccc3)nc3c(c2CO1)CN(S(=O)(=O)c1ccc(Cl)c2nonc12)CC3	x	-0.9%[17.5 µM]	1.9%[12.8 µM]	8.4	-7.8%[17.4 µM]	x
CCN1CCc2c(sc(-n3cccc3)c2C(C)NC(=O)Nc2cc(Cl)c(OC)cc2OC)C1 (centres undefined)	x	x	x	x	x	-13.4%[76.3 µM]
O=C(CCc1nnc2n(Cc3ccc(Cl)cc3)c(=O)c3ccccc3n12)N1CCN(c2ccccn2)CC1	x	x	-4.2%	x	x	x
CC(=O)Nc1ccc(S(=O)(=O)NNC(=O)C(=O)NNc2ccccn2)cc1	1.6%	-7.3%	2.7%	-6.0	-6.6%	u
Oc1ccc(N2CCN(c3ncnc4sc5c(c34)CCC5)CC2)cc1	-0.3%	16.7%	-18.1%	5.3	-4.3%	14µM*
Cc1ccc(CNc2ccc(N3CCOCC3)cc2)cc1	x	x	-18.3%	x	x	6.31µM*
CC(C)N=c1scc(-c2ccco2)n1/N=C/c1ccc(O)c(O)c1	-12.8%	-9.1%	-14.3%	-6.4	-2.1%	7.08µM*
COc1cc(/C=N/N(C)C)cc(Br)c1O	x	3.6%	0.1%	-15.3	-4.2%	4.47µM*
SMILES	GAA inhib	GLA spleen mod	N370S GC mod	GLA inh pH 4.5	GAA spleen mod	GAA glycogen mod
CCOc1ccc(S(=O)(=O)Nc2ccccc2SC)cc1	-6.4%	-6.8%	-1.3%	-5.2	-5.5%	0.5%
CCN(C(=O)CSc1nc(-c2ccccc2)no1)c1cccc(C)c1	x	x	x	x	x	8.6%[76.3 µM]
CCOc1ccc(NC(=S)NNC(=O)c2ccc(Br)cc2)cc1	-4.8%	-1.2%	-11.8%	2.6	1.4%	39.8µM*
CNC(=O)[C@H]1O[C@@H](n2cnc3c(NCc4ccc(N)cc4)ncnc32)[C@H](O)[C@H]1O	x	12.8%	-0.1%	-5.3	11.9%	x
Cn1cnc([N+](=O)[O-])c1Nc1ccc(O)cc1	u	3.2%	18.2%	-8.0	-8.7%	28µM*
Oc1ccccc1OCc1nc2ccccc2s1	-8.8%	-0.3%	-10.4%	-1.8	0.1%	-29.7%
Cc1cccc(N2C(=O)C(Cl)=C(Nc3c(C)n(C)n(-c4ccccc4)c3=O)C2=O)c1C	1.1%	-26.0%	-0.7%	-7.9	-11.0%	u
COc1ccccc1N(C(=O)CCl)c1cn(C(C)=O)c2ccccc12	x	-8.1%	4.7%	-5.0	-2.9%	-1.6%
Cc1ccc(NNC(=O)c2cc(C(C)(C)C)nn2Cc2ccccc2)cc1	-5.9%[15.4 µM]	2.1%	7.9%	-5.7	3.1%	11.2µM*
Cc1nc2ccccc2nc1N/N=C/c1ccc(O)cc1	x	2.8%	-27.0%	-15.3	1.5%	25.1µM*
O=C1CC(N(O)c2ccccc2)C(=O)N1c1cc(Cl)cc(Cl)c1 (centres undefined)	-9.4%	1.2%	-4.8%	0.4	1.1%	22.2µM*
O=C(Cn1c(-c2cccs2)cc2cc(F)ccc21)NCCc1ccc(Cl)cc1	x	x	x	x	x	8.0%[76.3 µM]
COc1cccc(CCNC(=O)c2ccc(Cn3c(SCc4ccccc4)nc4cccnc43)cc2)c1	x	x	x	x	x	-10.8%[76.3 µM]
CCCc1cc(=O)[nH]c(Nc2ccc(O)cc2C)n1	x	x	x	x	x	10µM*
Nc1cc(C(=O)O)ccc1Nc1ccc(F)c(F)c1	-5.6%	4.6%	-4.2%	0.1	3.2%	12.5µM*
COc1ccc(-n2c(=O)c3c4c(sc3n(Cc3cccc(F)c3)c2=O)CN(C(C)=O)CC4)c(OC)c1	7.0%	3.8%	-19.4%	-2.1	7.0%	-1.0%
C[C@@H]1C(=O)O[C@H]2[C@H](O)[C@@]34[C@H]5CC(C(C)(C)C)[C@]36[C@H](OC(=O)[C@H]6O)O[C@]4(C(=O)O5)[C@@]12O (some centres undefined)	x	-8.4%	u	x	-5.9%	x
Nc1cc(S(=O)(=O)c2ccc(O)c(N)c2)ccc1O	x	2.2%	7.3%	-8.6	-6.3%	7.94µM*
CC(=O)c1ccc(NC(=O)c2ncn(-c3ccccc3)n2)cc1	x	x	x	x	x	14.7%[76.3 µM]
Cc1cc(O)c(N)c(C)c1Cl	-0.1%	0.6%	-5.2%	3.8[21.1 µM]	2.7%	8.91µM*
O=C(NCCN1CCOCC1)c1ccc(/C=C2\Sc3ccccc3N(Cc3ccccc3F)C2=O)cc1	x	x	1µM*	x	x	2.5%[76.3 µM]
